Records with an inconclusive call do not appear. Activity calls are given as the source filed them. Unless noted, the call rests on the fitted dose curve; in most records, active means well fitted curve in the direction sought with a large enough effect in the repeat runs; inconclusive means weak or mixed curves; inactive means no such curve, though single readings can be large; an effect the other way counts as inactive or inconclusive.
Experiments:
[1] = qHTS assay for small molecule agonists of the p53 signaling pathway (AID 651631; calls by dose curve; further: nearly all actives have a fitted effect of over 15% in size)
Outline: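 HCT-116 cells carrying a stable p53 response element–beta-lactamase reporter were plated, rested 5 h at 37 °C, then exposed to compound in DMSO for 16 h at 37 °C; reporter activity was read as FRET substrate fluorescence after 2 h at room temperature.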

[2] = qHTS assay for small molecules that induce genotoxicity in human embryonic kidney cells expressing luciferase-tagged ATAD5 (AID 651632); further: nearly all actives have a fitted effect of over 15% in size
Outline: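 Test compounds were delivered by pin tool onto HEK293T reporter cells (2,000/well) expressing ATAD5 fused to luciferase. After 16 hr at 37C, 5% CO2, Amplite was added for 30 min at room temperature and luminescence was measured.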

[3] = qHTS assay for small molecule agonists of the p53 signaling pathway - cell viability (AID 651633; calls by dose curve; further: series mostly up to about 83 µM; nearly all actives have a fitted effect of over 30% in size)
Outline: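 p53RE-bla cells, seeded at 4,000 per well and rested 5 h at 37 C/5% CO2, received compounds in DMSO for 16 h at 37 C. CellTiter-Glo was then added, and luminescence was read after 30 min at room temperature to gauge cytotoxicity.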

[4] = qHTS assay for small molecules that induce genotoxicity in human embryonic kidney cells expressing luciferase-tagged ATAD5 - cell viability (AID 651634; calls by dose curve; further: nearly all actives have a fitted effect of over 25% in size)
Outline: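 Quantitative high-throughput format. HEK293T cells expressing ATAD5 fused to luciferase were plated at 2,000 cells/well and treated 15.5 hr with compound versus DMSO. Viability was determined by fluorescent live-cell protease substrate, 30 min at 37C.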

[5] = qHTS assay for small molecule disruptors of the mitochondrial membrane potential - cell viability (AID 720634; calls by dose curve;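 further: human HepG2 liver cancer cells; series mostly up to about 83 µM; nearly all actives have a fitted effect of over 20% in size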)
Outline: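 Same-well counter-screen: following the MMP dye addition, CellTiter-Glo was added to 1 hr compound-treated HepG2 cells and luminescence read after 30 min at room temperature.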

[6] = qHTS assay for small molecule disruptors of the mitochondrial membrane potential (AID 720635)
Outline: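 HepG2 cells (2,000/well) attached overnight at 37C, then took compound for 1 hr at 37C, 5% CO2. Mito-MPS dye was added for 30 min; fluorescence was read at 490/535 nm (monomers) and 540/590 nm (aggregates).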

[7] = qHTS assay to test for compound auto fluorescence at 590 nm (red) in HepG2 cells (AID 720674)
Outline: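 Compound auto-fluorescence is scored relative to Rose Bengal sodium, measured at 540/590 nm in live HepG2 cultures after 1 hr compound contact (37 C, 5% CO2).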

[8] = qHTS assay to test for compound auto fluorescence at 535 nm (green) in HepG2 cells (AID 720675)
[9] = qHTS assay to test for compound auto fluorescence at 590 nm (red) in HEK293 cells (AID 720679)
Outline: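 Red-channel autofluorescence (Ex/Em 540/590 nm; Rose Bengal sodium reference) was measured after overnight 37C, 5% CO2 exposure of attached HEK293 cells, 2,000 per well in medium with 10% dialyzed FBS.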

[10] = qHTS assay to test for compound auto fluorescence at 535 nm (green) in HEK293 cells (AID 720680)
[11] = qHTS assay to test for compound auto fluorescence at 535 nm (green) in HEK293 cell free culture (AID 720682)
Outline: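 Read-out: 485/535 nm fluorescence intensity, calibrated against fluorescein. Medium only (DMEM + 10% FBS, no cells); test compound or DMSO vehicle added by pintool before plate reading.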

[12] = qHTS assay to test for compound auto fluorescence at 590 nm (red) in HepG2 cell free culture (AID 720684)
Outline: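 Readout: intrinsic compound fluorescence at 590 nm emission after 540 nm excitation, scaled to Rose Bengal sodium. Matrix was cell-free MEM with 10% FBS; DMSO vehicle wells served as control.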

[13] = qHTS assay to test for compound auto fluorescence at 460 nm (blue) in HepG2 cell free culture (AID 720685)
Outline: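 Cell-free plates of MEM plus 10% FBS received 23 nL compound or DMSO vehicle; blue-channel (405/460 nm) intensity scored against triamterene as reference fluorophore.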

[14] = qHTS assay to test for compound auto fluorescence at 535 nm (green) in HepG2 cell free culture (AID 720686)
[15] = qHTS assay to test for compound auto fluorescence at 460 nm (blue) in HepG2 cells (AID 720687)
Outline: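 Cells (2,000/well in MEM with 10% FBS) attached overnight at 37 C, then were exposed to compound or DMSO for 1 hr at 37 C, 5% CO2. Fluorescence read at Ex/Em 405/460 nm, expressed as triamterene-equivalent signal.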

[16] = biological target: Glucocorticoid receptor (Homo sapiens) (UniProt P04150); assay: qHTS assay to identify small molecule antagonists of the glucocorticoid receptor (GR) signaling pathway (AID 720692; active means well fitted inhibition curve with a large enough effect in the signal ratio in the repeat runs, not every such curve was filed as active; the % refers to the signal ratio)
Glucocorticoid receptor (Homo sapiens), sequence (P04150 whole entry, looked up): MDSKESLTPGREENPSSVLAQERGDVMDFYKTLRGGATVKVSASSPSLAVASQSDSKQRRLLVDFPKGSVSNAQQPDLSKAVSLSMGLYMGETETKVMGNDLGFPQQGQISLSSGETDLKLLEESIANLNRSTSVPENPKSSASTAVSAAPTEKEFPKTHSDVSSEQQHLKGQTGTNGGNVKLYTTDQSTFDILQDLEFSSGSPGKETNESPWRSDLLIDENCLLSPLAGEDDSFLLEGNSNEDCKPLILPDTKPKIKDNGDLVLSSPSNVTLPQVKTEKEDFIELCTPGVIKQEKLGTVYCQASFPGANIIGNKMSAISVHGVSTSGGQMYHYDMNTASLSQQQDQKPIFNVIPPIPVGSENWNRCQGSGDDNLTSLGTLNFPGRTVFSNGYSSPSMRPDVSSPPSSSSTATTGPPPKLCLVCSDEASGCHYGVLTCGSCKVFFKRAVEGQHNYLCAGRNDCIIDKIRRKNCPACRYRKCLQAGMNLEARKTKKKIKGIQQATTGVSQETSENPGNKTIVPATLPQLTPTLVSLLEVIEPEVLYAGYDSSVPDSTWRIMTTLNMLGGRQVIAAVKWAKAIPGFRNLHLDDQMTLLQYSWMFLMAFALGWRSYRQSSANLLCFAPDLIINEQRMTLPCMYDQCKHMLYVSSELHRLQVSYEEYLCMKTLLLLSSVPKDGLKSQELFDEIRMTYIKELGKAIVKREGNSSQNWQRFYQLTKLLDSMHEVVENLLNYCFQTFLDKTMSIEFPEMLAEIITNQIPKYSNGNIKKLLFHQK
Outline: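 GRE-bla HeLa line, dex-stimulated (5 nM final). Compound exposure 18 h, 37 C. Beta-lactamase FRET read after 2 h RT substrate.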

[17] = qHTS assay to identify small molecule antagonists of the glucocorticoid receptor (GR) signaling pathway - cell viability counter screen (AID 720693); further: nearly all actives have a fitted effect of over 55% in size
[18] = qHTS assay for identifying genotoxic compounds that show differential cytotoxicity against isogenic chicken DT40 cell lines with known DNA damage response pathways - wild type cell line (AID 743012); further: nearly all actives have a fitted effect of over 60% in size
Outline: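 300 wt DT40 cells/well; cpd (DMSO) pintool-transferred after ~0.5 h at 37 C/5% CO2; 40 h incubation; CellTiter-Glo added, 30 min RT; luminescence read.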

[19] = qHTS assay for identifying genotoxic compounds that show differential cytotoxicity against isogenic chicken DT40 cell lines with known DNA damage response pathways - Rev3 mutant cell line (AID 743014); further: nearly all actives have a fitted effect of over 55% in size
[20] = qHTS assay for identifying genotoxic compounds that show differential cytotoxicity against isogenic chicken DT40 cell lines with known DNA damage response pathways - Rad54/Ku70 mutant cell line (AID 743015); further: nearly all actives have a fitted effect of over 60% in size
[21] = qHTS assay to identify small molecule antagonists of the androgen receptor (AR) signaling pathway - cell viability counter screen (AID 743033; further: nearly all actives have a fitted effect of over 45% in size)
[22] = biological target: Androgen receptor (Homo sapiens) (UniProt P10275); assay: qHTS assay to identify small molecule antagonists of the androgen receptor (AR) signaling pathway (AID 743035; active means well fitted inhibition curve with a large enough effect in the signal ratio in the repeat runs, not every such curve was filed as active; the % refers to the signal ratio)
Androgen receptor (Homo sapiens), sequence (P10275 whole entry, looked up): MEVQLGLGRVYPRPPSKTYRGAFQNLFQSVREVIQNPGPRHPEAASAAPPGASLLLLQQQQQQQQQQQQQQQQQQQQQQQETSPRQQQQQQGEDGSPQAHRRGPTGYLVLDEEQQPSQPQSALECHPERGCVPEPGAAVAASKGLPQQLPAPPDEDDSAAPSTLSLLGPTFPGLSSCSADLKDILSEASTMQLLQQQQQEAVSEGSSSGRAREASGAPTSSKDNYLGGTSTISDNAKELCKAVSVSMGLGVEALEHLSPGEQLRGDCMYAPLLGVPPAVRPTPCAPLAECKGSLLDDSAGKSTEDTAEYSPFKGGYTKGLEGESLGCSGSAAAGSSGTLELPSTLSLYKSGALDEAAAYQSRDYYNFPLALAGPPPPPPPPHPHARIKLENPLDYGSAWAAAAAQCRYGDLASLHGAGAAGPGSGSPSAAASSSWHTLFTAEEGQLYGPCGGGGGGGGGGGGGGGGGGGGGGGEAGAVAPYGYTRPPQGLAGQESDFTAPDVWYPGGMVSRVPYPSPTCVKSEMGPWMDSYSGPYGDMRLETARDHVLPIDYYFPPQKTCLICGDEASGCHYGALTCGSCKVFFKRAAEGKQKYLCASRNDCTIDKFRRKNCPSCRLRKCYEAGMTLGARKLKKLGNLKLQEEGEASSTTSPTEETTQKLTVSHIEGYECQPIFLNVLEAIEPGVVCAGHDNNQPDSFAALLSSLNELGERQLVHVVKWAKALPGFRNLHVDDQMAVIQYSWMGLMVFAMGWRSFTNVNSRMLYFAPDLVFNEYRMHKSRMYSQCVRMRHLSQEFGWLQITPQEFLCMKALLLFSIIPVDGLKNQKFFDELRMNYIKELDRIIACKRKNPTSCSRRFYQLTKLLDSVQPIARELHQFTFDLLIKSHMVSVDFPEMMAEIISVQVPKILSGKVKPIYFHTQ
Outline: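 In this cell-based reporter screen, compounds were tested in concentration series against R1881-activated HEK293 cells expressing beta-lactamase under UAS control; after 16 h at 37C, FRET substrate was added and fluorescence read 2 h later.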

[23] = biological target: Androgen receptor (Homo sapiens) (UniProt P10275); assay: qHTS assay to identify small molecule agonists of the androgen receptor (AR) signaling pathway (AID 743036; active means well fitted activation curve with a large enough effect in the signal ratio in the repeat runs, with a control signal flat, not every such curve was filed as active; the % refers to the signal ratio)
Outline: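 HEK293 cells stably carrying a UAS-driven beta-lactamase reporter (GeneBLAzer AR-UAS-bla-GripTite) were plated at 2,000 cells/well, rested 4 h at 37C, then exposed to compounds in DMSO for 16 h. LiveBLAzer B/G FRET substrate was added for 2 h at room temperature; fluorescence read.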

[24] = biological target: Androgen receptor (Homo sapiens) (UniProt P10275); assay: qHTS assay to identify small molecule agonists of the androgen receptor (AR) signaling pathway using the MDA cell line (AID 743040; further: nearly all actives have a fitted effect of over 20% in size)
Outline: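 Agonist activity is measured as luciferase luminescence in human MDA-kb2 cells whose MMTV reporter responds to both AR and GR. Compounds in DMSO incubate 16 h at 37C, 0% CO2, and ONE-Glo is read after 30 min.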

[25] = qHTS assay to identify small molecule antagonists of the androgen receptor (AR) signaling pathway using the MDA cell line - cell viability counter screen (AID 743041; further: nearly all actives have a fitted effect of over 45% in size)
Outline: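 qHTS viability read-out; MDA-kb2 AR-luc; R1881-stimulated; 16 h exposure at 37C, 0% CO2; CellTiter-Fluor, 30 min; fluorescence intensity.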

[26] = biological target: Androgen receptor (Homo sapiens) (UniProt P10275); assay: qHTS assay to identify small molecule antagonists of the androgen receptor (AR) signaling pathway using the MDA cell line (AID 743042; further: nearly all actives have a fitted effect of over 55% in size)
Outline: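 MDA-kb2 cells (human breast carcinoma, stably carrying an MMTV-luciferase reporter responsive to AR and GR) were plated at 3,000 cells/well and preincubated 5 hr at 37C, then given compound plus R1881 agonist for 16 h. ONE-Glo luminescence was read.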

[27] = qHTS assay to identify small molecule antagonists of the thyroid receptor (TR) signaling pathway - cell viability counter screen (AID 743064); further: nearly all actives have a fitted effect of over 50% in size
Outline: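 GH3.TRE-Luc rat pituitary cells carrying a TRE-luciferase reporter were treated with compound plus 1 nM T3 (final) for 23.5 h at 37 °C. Viability was then read in the same wells by CellTiter-Fluor fluorescence after a further 30 min.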

[28] = qHTS assay to identify small molecule antagonists of the thyroid receptor (TR) signaling pathway (AID 743065); further: series mostly up to about 70 µM; nearly all actives have a fitted effect of over 55% in size
Outline: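 GH3.TRE-Luc rat pituitary cells carrying two TR response elements driving luciferase were plated for 4 h, given compound plus 1 nM T3 (final), and incubated 23.5 h at 37 C. ONE-Glo luminescence measured reporter inhibition; CellTiter-Fluor fluorescence tracked cytotoxicity.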

[29] = test system: thyroid hormone receptor (rat, GH3 cells); assay: qHTS assay to identify small molecule agonists of the thyroid receptor (TR) signaling pathway (AID 743066; calls by dose curve)
[30] = qHTS assay to identify small molecule antagonists of the estrogen receptor alpha (ER-alpha) signaling pathway - cell viability counter screen (AID 743074; calls by dose curve;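 further: HEK293 cells carrying ER-alpha-UAS-bla reporter stimulated with 17beta-estradiol; nearly all actives have a fitted effect of over 45% in size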)
[31] = biological target: Estrogen receptor (Homo sapiens) (UniProt P03372); assay: qHTS assay to identify small molecule agonists of the estrogen receptor alpha (ER-alpha) signaling pathway (AID 743075; calls by dose curve)
Estrogen receptor (Homo sapiens), sequence (P03372 whole entry, looked up): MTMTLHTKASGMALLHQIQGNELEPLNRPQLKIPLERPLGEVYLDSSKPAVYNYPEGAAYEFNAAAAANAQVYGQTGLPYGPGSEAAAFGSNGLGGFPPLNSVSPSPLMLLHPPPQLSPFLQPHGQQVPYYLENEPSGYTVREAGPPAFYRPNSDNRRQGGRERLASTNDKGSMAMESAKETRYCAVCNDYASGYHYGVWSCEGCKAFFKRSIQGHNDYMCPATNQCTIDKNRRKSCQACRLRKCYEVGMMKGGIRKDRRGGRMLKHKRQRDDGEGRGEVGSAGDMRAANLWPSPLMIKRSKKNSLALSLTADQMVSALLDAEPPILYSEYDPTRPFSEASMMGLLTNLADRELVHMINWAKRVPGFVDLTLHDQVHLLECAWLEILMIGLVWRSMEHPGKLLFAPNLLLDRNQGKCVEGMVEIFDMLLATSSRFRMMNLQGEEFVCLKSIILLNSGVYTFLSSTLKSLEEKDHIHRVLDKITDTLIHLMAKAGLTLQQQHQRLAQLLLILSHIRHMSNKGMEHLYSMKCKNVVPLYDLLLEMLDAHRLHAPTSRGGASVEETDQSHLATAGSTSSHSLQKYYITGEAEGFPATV

[32] = biological target: Estrogen receptor (Homo sapiens) (UniProt P03372); assay: qHTS assay to identify small molecule agonists of the estrogen receptor alpha (ER-alpha) signaling pathway using the BG1 cell line (AID 743079); further: nearly all actives have a fitted effect of over 20% in size
[33] = qHTS assay to identify small molecule antagonists of the estrogen receptor alpha (ER-alpha) signaling pathway using the BG1 cell line (AID 743080; calls by dose curve;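 further: BG1 cells stimulated with 17beta-estradiol alongside compound; series mostly up to about 70 µM; nearly all actives have a fitted effect of over 25% in size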)
Outline: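 Luciferase inhibition measured with ONE-Glo after 30 min at RT in BG1Luc4E2 cells given test compounds and 17beta-estradiol for 21.5 h at 37 C; CellTiter-Fluor viability read in the same wells beforehand.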

[34] = qHTS assay to identify small molecule antagonists of the estrogen receptor alpha (ER-alpha) signaling pathway using the BG1 cell line - cell viability counter screen (AID 743081);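 further: compound given together with 17beta-estradiol as the ER stimulus; series mostly up to about 70 µM; nearly all actives have a fitted effect of over 45% in size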
Aromatase (Homo sapiens) = Aromatase (Homo sapiens) (UniProt P11511); assay: qHTS assay to identify aromatase inhibitors (AID 743083)
Aromatase (Homo sapiens), sequence (P11511 whole entry, looked up): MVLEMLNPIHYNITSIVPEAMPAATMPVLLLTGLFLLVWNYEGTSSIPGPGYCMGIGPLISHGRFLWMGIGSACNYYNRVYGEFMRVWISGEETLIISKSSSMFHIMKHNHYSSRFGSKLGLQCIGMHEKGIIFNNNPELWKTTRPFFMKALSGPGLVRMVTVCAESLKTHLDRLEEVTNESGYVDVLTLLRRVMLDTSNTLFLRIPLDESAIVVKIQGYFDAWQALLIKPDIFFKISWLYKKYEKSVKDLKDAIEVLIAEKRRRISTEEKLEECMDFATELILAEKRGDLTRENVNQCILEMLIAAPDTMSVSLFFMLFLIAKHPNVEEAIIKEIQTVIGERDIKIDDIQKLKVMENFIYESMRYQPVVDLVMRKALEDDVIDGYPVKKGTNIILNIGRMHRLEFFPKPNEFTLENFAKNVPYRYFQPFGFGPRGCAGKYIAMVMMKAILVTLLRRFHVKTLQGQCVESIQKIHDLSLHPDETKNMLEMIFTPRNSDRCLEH

[35] = qHTS assay to identify aromatase inhibitors - cell viability counter screen (AID 743084)
[36] = biological target: Aryl hydrocarbon receptor (Homo sapiens) (UniProt P35869); assay: qHTS assay to identify small molecule that activate the aryl hydrocarbon receptor (AhR) signaling pathway (AID 743085);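 further: HG2L7.5c1 human HepG2 liver cells with stably integrated DRE-driven firefly reporter; series mostly up to about 70 µM; nearly all actives have a fitted effect of over 15% in size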
Aryl hydrocarbon receptor (Homo sapiens), sequence (P35869 whole entry, looked up): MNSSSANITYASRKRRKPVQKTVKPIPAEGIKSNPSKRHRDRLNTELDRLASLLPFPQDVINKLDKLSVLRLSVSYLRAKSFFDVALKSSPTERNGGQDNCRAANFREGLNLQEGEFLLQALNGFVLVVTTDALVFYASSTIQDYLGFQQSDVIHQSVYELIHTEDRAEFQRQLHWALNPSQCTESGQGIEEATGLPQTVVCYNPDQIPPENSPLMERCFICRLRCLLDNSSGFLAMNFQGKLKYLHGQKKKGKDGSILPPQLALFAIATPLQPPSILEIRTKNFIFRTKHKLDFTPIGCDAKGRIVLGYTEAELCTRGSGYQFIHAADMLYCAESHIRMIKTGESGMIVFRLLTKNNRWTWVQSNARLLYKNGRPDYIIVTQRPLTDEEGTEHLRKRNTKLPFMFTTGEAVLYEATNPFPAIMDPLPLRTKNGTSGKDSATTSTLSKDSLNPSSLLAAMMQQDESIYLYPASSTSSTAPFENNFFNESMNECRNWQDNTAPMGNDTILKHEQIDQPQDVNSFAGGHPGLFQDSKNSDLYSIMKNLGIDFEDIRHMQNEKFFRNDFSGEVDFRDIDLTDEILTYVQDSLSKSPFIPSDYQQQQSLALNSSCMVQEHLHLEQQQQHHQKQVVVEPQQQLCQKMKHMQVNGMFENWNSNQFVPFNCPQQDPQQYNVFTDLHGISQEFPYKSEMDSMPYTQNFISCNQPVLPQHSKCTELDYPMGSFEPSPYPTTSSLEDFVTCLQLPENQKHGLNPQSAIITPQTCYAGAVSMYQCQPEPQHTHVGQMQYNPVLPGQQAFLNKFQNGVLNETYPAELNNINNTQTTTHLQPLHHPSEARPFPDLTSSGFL
Outline: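 HepG2 cells (HG2L7.5c1) stably carrying a firefly luciferase reporter driven by 20 dioxin responsive elements were exposed to compound for 24 h at 37C after a 5 h settling period; luminescence rise (ONE-Glo) indicated activation.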

[37] = qHTS assay to identify small molecule that activate the aryl hydrocarbon receptor (AhR) signaling pathway - cell viability counter screen (AID 743086)
Outline: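 HepG2-AhR-luc (HG2L7.5c1) cells, 4000/well, were preincubated 5 h at 37C, exposed to compound in qHTS format for 24 hr at 37C, then given CellTiter-Fluor for 30 min; viability was read as fluorescence in the reporter wells.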

[38] = biological target: Peroxisome proliferator-activated receptor gamma (Homo sapiens) (UniProt P37231); assay: qHTS assay to identify small molecule agonists of the peroxisome proliferator-activated receptor gamma (PPARg) signaling pathway (AID 743094; active means well fitted activation curve with a large enough effect in the signal ratio in the repeat runs, not every such curve was filed as active; the % refers to the signal ratio)
Peroxisome proliferator-activated receptor gamma (Homo sapiens), sequence (P37231 whole entry, looked up): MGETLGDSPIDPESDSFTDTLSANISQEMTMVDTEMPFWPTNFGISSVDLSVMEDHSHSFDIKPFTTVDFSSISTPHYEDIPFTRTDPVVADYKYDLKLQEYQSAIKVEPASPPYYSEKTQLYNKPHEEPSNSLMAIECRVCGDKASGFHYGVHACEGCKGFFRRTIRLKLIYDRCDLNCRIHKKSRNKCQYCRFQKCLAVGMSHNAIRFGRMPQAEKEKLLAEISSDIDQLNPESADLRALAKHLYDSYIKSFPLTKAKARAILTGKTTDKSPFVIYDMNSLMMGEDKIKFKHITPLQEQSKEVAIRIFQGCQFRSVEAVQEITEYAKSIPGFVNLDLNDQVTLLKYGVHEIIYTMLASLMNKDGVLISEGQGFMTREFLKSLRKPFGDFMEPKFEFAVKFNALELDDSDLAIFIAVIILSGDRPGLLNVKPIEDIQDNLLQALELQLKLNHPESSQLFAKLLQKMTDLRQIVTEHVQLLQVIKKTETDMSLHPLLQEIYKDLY
Outline: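 Cell-based bla reporter, HEK293H background, PPARg-driven UAS. Pre-incubation 5 h, 37C, 5% CO2. Compound 17 h, 37C. Substrate 1 h RT; fluorescence.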

[39] = qHTS assay to identify small molecule antagonists of the estrogen related receptor (ERR) signaling pathway - cell viability counter screen (AID 1224818);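 further: series mostly up to about 46 µM; viability measured after 17.5 h of compound exposure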
Outline: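 Cytotoxicity check run alongside the ERR antagonist screen: cells exposed to test compounds 17.5 h at 37 C, viability taken as CellTiter-Fluor fluorescence intensity.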

[40] = qHTS assay to identify small molecule antagonists of the estrogen related receptor (ERR) signaling pathway (AID 1224819;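 further: luminescence from an ERR-driven luciferase reporter measured with One-Glo reagent; series mostly up to about 46 µM; nearly all actives have a fitted effect of over 50% in size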)
Outline: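 ERR reporter cells were plated at 2,000 cells/well and left 6 h at 37 C/5% CO2 before pin-tool transfer of compounds in DMSO. After 18 h at 37 C, One-Glo was added and luminescence was read 30 min later at room temperature.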

[41] = qHTS assay to identify small molecule antagonists of the estrogen related receptor signaling pathway with the pleiotropic PPARgamma coactivator (PGC) cell viability counter screen (AID 1224822;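 further: series mostly up to about 46 µM; viability read after 17.5 h compound exposure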)
Outline: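 Viable cell signal (CellTiter-Fluor, 30 min, 37 C/5% CO2) was measured in PGC/ERR cells after a 17.5 h compound incubation.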

[42] = qHTS assay to identify small molecule agonists of the estrogen related receptor signaling pathway with the pleiotropic PPARgamma coactivator (PGC) (AID 1224823)
Outline: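 Compounds dissolved in DMSO are added by pin tool to PGC/ERR cells that have settled for 6 h, and incubation continues 18 h at 37 C. Reporter output is measured as One-Glo luminescence.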

[43] = qHTS assay to identify small molecule phospholipidosis (PLD) inducers (AID 1259344; active means well fitted curve in the direction sought with a large enough effect; an effect the other way counts as inactive or inconclusive)
Outline: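 Cells (HepG2, 900 per well) attach for 4 h, receive LipidTOX Red and compound together, incubate 24 h at 37 C, are fixed 30 min with paraformaldehyde/Hoechst, then imaged at one site per well.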

Measured: Potency

NC(=O)CN1CC(O)CC1=O (centres undefined)
inactive: all assays above

— PubChem BioAssay (Tox21)
